Here are results for 16 compounds from PubChem BioAssay (NCI).

About 83,000 compounds went through this panel and 20% of them were active in at least one assay; those are over-represented in the sample as a whole.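 Each cell line was grown in a 96-well plate and treated with one concentration of compound for 48 hours. Values below 10 were considered active.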 Values without a mark were called inactive. The source made the active and inactive calls.

Holding throughout (test): NCI-60 one-dose screen, 48 h (100 = growth as untreated, 0 = no growth, -100 = all killed)
What all share (settings): 10 µM unless noted

Assay [1] concerns NCI-H23 lung.
For assay [2], the system named is NCI-H226 lung.
The subject of assay [3] is NCI-H322M lung.
Assay [4] concerns HOP-62 NSCLC.
The subject of assay [5] is NCI-H460 lung.
In assay [6] the test system is HOP-92 NSCLC.
Assay [7] concerns A549/ATCC NSCLC.
In assay [8] the test system is 786-0 renal.
Assay [9] deals with COLO 205 colon.
Assay [10] concerns DU-145 prostate.
Assay [11] deals with K-562 leukemia.
In assay [12] the test system is MALME-3M melanoma.
The test system of assay [13] is MDA-MB-231 breast.
The test system of assay [14] is RXF 393 renal.
Assay [15] concerns SF-268 CNS.
Assay [16] has as its system SF-539 CNS.
Assay [17] deals with UACC-257 melanoma.
Assay [18] relates to M14 melanoma.
Assay [19] relates to SF-295 CNS.

Take `COc1cc(NC(C)CCCN)c2nc(C)ccc2c1Oc1ccc(F)cc1` (stereo not drawn): the growth in [1] is 84.8%; in assay [2], 84.9%; in [3], 37.4%; in assay [4], 85.8%; in [5], 73.8%; in assay [6], 50.3%. For the same compound, the growth is 90% in assay [7]; 65.9% in [8]; -45.1% (active) in assay [9]; 99.9% in [10]; 35.9% in [11]; 71.7% in [12]. The growth was 61.5% in assay [13]; 69.3% in assay [14]; 80.7% in assay [15]; 87.5% in [16]; 65.7% in assay [17]; 62.3% in assay [18].

Take `CC1CC=CCC1C1OCC(C)(C)CO1` (stereo not drawn): the growth in assay [1] was 108%; in assay [2], 99.9%; in assay [3] it was 105%; in assay [4], 89.3%; in assay [5] it was 109%; in [6], 106%. Besides, the growth in assay [7] is 96.7%; in [8], 97.6%; in [9] it was 111%; in assay [10] it was 108%; in [11] it was 102%; in assay [12], 109%. The growth in assay [13] was 112%; in assay [14], 103%; in assay [15], 106%; in assay [16] it was 95.5%; in assay [17] it was 97%; in [18] it was 101%.

As for `COc1cccc(C=Nc2cc(C(C)C)c(O)cc2C)c1O`, the growth in [1] is 95.2%; in assay [2], 93%; in [3], 95.3%; in assay [4] it was 95%; in assay [5] it was 107%; in assay [6] it was 82.3%. The growth in [7] was 109%; in assay [8] it was 106%; in assay [9] it was 98.6%; in assay [10], 114%; in assay [11], 107%; in [12], 106%. In addition, the growth in assay [13] is 88.9%; in assay [14] it was 104%; in assay [15], 92.1%; in assay [16] it was 91.7%; in assay [17], 111%; in [18], 106%.

Take `O=C1CSC(c2ccccc2Cl)N1c1nnc(Cn2nnc3ccccc32)o1` (stereo not drawn): the growth was 80.6% in [1]; 96.1% in [2]; 80.9% in assay [3]; 91.9% in assay [4]; 88% in assay [5]; 56.8% in [6]. In addition, the growth in assay [7] is 59.9%; in [8], 88.7%; in [9], 106%; in assay [10], 91.8%; in [11], 69.6%; in [12], 127%. Moreover, the growth in assay [13] was 77.1%; in assay [14] it was 90.1%; in assay [15], 84.2%; in assay [16], 89%; in [17], 94.7%; in [18], 89.8%.

Consider `C1=C(Cc2ccccc2)n2cnc3ncnc(c32)S1`, for which the growth in assay [1] was 61.3%; in [2], 53.7%; in assay [3], 73%; in [4] it was 39.9%; in [5], 83.8%; in assay [6], 56.6%. Further, the growth in assay [7] was 87.3%; in assay [8], 29.3%; in assay [9], 82%; in assay [10] it was 27.3%; in [11], 14.4%; in assay [12], 68%. Besides, the growth in [13] is 35.1%; in assay [15], 71.9%; in assay [19], 30%; in assay [16], 43.2%; in assay [17], 74.9%; in [18], 13.2%.

Regarding `COc1ccc(C(=O)/C=C/c2ccc(C)cc2)cc1OC`, the growth in assay [1] is 78.3%; in assay [2], 74.4%; in assay [3], 74.6%; in assay [4], 79%; in [5], 80.9%; in assay [6], 52.5%. Besides, the growth in assay [7] is 36.3%; in assay [8], 85.3%; in [9] it was 82.8%; in [10], 11.3%; in assay [11], 21.1%; in assay [12], 101%. Further, the growth was 90.7% in [13]; 57.3% in assay [15]; 101% in assay [19]; 70.3% in assay [16]; 99.2% in assay [18].

For `COc1ccc(N2CCN(CC(=O)N3CCN(c4nnc(-c5ccccc5)c(-c5ccccc5)n4)CC3)CC2)cc1`, the growth is 46.8% in assay [1]; 46.2% in assay [2]; 78.2% in [3]; 64.7% in assay [4]; 42.5% in [5]; 39% in assay [6]. Moreover, the growth in assay [7] was 14.8%; in assay [8], 27%; in [9], 47.9%; in [10], 70.5%; in assay [11], 18.7%; in assay [12], 64.6%. In addition, the growth is 72.1% in assay [13]; 62.6% in assay [15]; 39.6% in assay [19]; 53.9% in assay [16]; 64.4% in assay [18].

`Cc1cc(C)c2c(N)c3cccc(C)c3nc2n1`: the growth in [1] was -28.6% (active); in assay [2] it was -10.6% (active); in [3], 0.65% (active); in assay [4] it was -28.4% (active); in assay [5] it was -1.3% (active); in [6], -12.9% (active). In addition, the growth in assay [7] is -40.9% (active); in assay [8], -3.97% (active); in assay [9], -18.2% (active); in [10], 2.87% (active); in [11], -11.1% (active); in assay [12] it was -23.3% (active). Moreover, the growth in assay [13] is 14.7%; in assay [15], 9.97% (active); in [19], 1.7% (active); in assay [16] it was 1.42% (active); in [18], -35.1% (active).

Take `COc1cccc(-c2nc3cc(NC(=O)c4ccc(Cl)c(C#N)c4)ccc3o2)c1`: the growth in assay [1] was -18.8% (active); in assay [2] it was 76.1%; in assay [3], -13.2% (active); in assay [4], 70.2%; in [5] it was -21.4% (active); in assay [6], 26.5%. Besides, the growth in [7] was -26.7% (active); in assay [8], -92.1% (active); in assay [9], 28.9%; in assay [10], 8.18% (active); in assay [11], 8.47% (active); in [12], -56.5% (active). The growth in [13] is 8.99% (active); in assay [15] it was -5.11% (active); in assay [19], 25.3%; in assay [16] it was -70.7% (active); in [17] it was 4.33% (active); in assay [18] it was -82.7% (active).

As for `O=C(/C=C/c1c(-c2ccccc2)[nH]c2ccccc12)S(=O)(=O)c1ccccc1`, the growth in assay [1] is 73%; in assay [2] it was 69.1%; in assay [3] it was 93%; in assay [4], 69.3%; in assay [5] it was 43.8%; in assay [6] it was 47.8%. In addition, the growth in assay [7] was 25.7%; in assay [8] it was 74.4%; in assay [9], 80.6%; in assay [10], 76%; in [11] it was 9.37% (active); in [12], 88.2%. Besides, the growth in assay [13] was 63.3%; in assay [15] it was 89.5%; in assay [19], 63.5%; in assay [16], 89.5%; in [18], 51.7%.

Turning to `Nc1nc2c(nnn2Cc2ccc(Cl)c(Cl)c2)c(=O)[nH]1`, the growth is 104% in assay [1]; 96.5% in [2]; 82.4% in [3]; 90.4% in assay [4]; 104% in [5]; 75.5% in assay [6]. Besides, the growth was 103% in assay [7]; 97.3% in [8]; 98.5% in assay [9]; 116% in assay [10]; 83.3% in assay [11]; 107% in [12]. For the same compound, the growth in [13] was 94.5%; in assay [14] it was 107%; in assay [15] it was 96.6%; in assay [16], 98.3%; in [17] it was 98.9%; in [18], 103%.

For `COc1ccc(NC(=O)[C@@H]2C[C@H]2c2ccccc2)c(C(N)=O)c1`, the growth is 91.3% in assay [1]; 101% in assay [2]; 94.2% in assay [3]; 100% in [4]; 101% in [5]; 94.6% in assay [6]. Further, the growth in assay [7] was 97.5%; in [8], 106%; in assay [9], 106%; in [10], 105%; in assay [11] it was 71.8%; in assay [12] it was 91%. Further, the growth is 87.9% in assay [13]; 97.9% in [15]; 100% in [19]; 99.7% in assay [16]; 92.9% in assay [17]; 91.4% in assay [18].

Consider `Clc1ccc(C2c3ccccc3-c3nccn32)c(Cl)c1` (stereo not drawn), for which the growth in [1] was 40%; in assay [2], 66.6%; in assay [3] it was 88.1%; in [4], 78.2%; in assay [5], 88.5%; in [6], -2.6% (active). For the same compound, the growth is 79.6% in [7]; 80.8% in assay [8]; 97.2% in [9]; 92.4% in assay [10]; 35.5% in assay [11]; 83.8% in assay [12]. For the same compound, the growth in assay [13] was 84.1%; in [15], 99.3%; in [19] it was 41.7%; in assay [16], 88.5%; in assay [17] it was 80.5%; in [18], 65%.

As to `COc1ccc(-n2cnc3cc(C(=O)N4CCCCC4)ccc32)cc1`, the growth was 95.5% in [1]; 95.3% in assay [2]; 102% in assay [3]; 91.4% in [4]; 101% in [5]; 95.3% in assay [6]. The growth in assay [7] was 103%; in [8] it was 100%; in assay [9], 105%; in assay [10], 111%; in assay [11], 99.4%; in assay [12], 97%. For the same compound, the growth in [13] is 96.4%; in assay [15], 105%; in assay [19], 97.9%; in assay [16] it was 98.1%; in assay [17], 101%; in [18], 101%.

As to `CCN(CC)CCOCC[C@H]1CC[C@H]2[C@@H]3[C@H](C)Cc4cc(OS(N)(=O)=O)ccc4[C@H]3CC[C@]12C`, the growth in [1] was -87.4% (active); in assay [2] it was -61.9% (active); in [3], -24.9% (active); in [4] it was -96.7% (active); in assay [5] it was -85.2% (active); in assay [6], -88.2% (active). For the same compound, the growth in [7] was -90.2% (active); in assay [8], -99.6% (active); in assay [9], -78.5% (active); in assay [10], -58.6% (active); in assay [11], -63.8% (active); in [12], -67.5% (active). In addition, the growth was -67.3% (active) in [13]; -80.2% (active) in [15]; -65% (active) in assay [19]; -96.1% (active) in [16]; -97.1% (active) in [18].

For `COc1ccc(-c2nnc3c4[nH]cnc4ncn23)c(OC)c1`, the growth is 22.3% in assay [1]; 43.5% in assay [2]; 32.9% in assay [3]; 25.8% in [4]; 39.4% in assay [5]; 52.9% in assay [6]. Further, the growth in assay [7] was 71.6%; in [8], 21.3%; in assay [9] it was 32.5%; in [10], 26.5%; in assay [11] it was 11.5%; in [12], 37.4%. The growth was 29% in assay [13]; 33% in [15]; 20.1% in assay [19]; 14.6% in assay [16]; 40.6% in assay [17]; 10.5% in [18].
